# According to article PMC8384837, “Expanding the binding specificity for RNA recognition by a PUF domain”:
# Positions count from the first letter of the chain named.
# Columns and labels:
# Assay in all cases: yeast three-hybrid, YBZ-1, SC-Leu-His + 0.5 mM 3-AT, 4 days
# Conditions in all cases: tags: N-Gal4 AD-HA kept; label: inside an RPR1-promoter hybrid RNA with tandem MS2 sites; ssRNA
# [1] = target: PUM1 PUF domain R1-KGE (Homo sapiens, UniProt Q14671 828-1176, S863K;R864G;Q867E)
# Summary of the method: (§1)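 Each repeat of the Pumilio-1 PUF domain was randomized at its three base-contacting residues, and these libraries were co-expressed from a centromeric plasmid with matching RNA elements in strain YBZ-1. After four days on SC-Leu (input) or SC-Leu-His + 0.5 mM 3-AT (selection), the repeat regions were PCR-amplified and Illumina-sequenced. The interaction score compares variant frequency between input and selection as a log change, computed in log2 with a pseudocount of 1 for absent variants.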
# [2] = target: T1, PUM1 PUF domain R6-SWV (Homo sapiens, UniProt Q14671 828-1176, N1043S;Y1044W;Q1047V)
# T1 sequence: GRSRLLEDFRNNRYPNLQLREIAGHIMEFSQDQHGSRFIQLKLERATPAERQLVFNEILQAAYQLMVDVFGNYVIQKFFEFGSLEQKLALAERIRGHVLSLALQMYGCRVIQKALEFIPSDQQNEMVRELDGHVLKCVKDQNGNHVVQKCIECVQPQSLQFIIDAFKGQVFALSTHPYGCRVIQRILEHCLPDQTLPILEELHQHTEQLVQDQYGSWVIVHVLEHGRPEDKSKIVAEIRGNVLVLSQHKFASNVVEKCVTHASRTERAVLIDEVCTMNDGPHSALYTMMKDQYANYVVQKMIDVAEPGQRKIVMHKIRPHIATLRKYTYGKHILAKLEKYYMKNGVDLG
# Summary of the method: as §1
# [3] = target: T2, PUM1 PUF domain R6-LWA (Homo sapiens, UniProt Q14671 828-1176, N1043L;Y1044W;Q1047A)
# T2 sequence: T1 sequence with S216L, V220A
# Summary of the method: as §1
# [4] = target: PUM1 PUF domain R5-GNN (Homo sapiens, UniProt Q14671 828-1176, C1007G;R1008N;Q1011N)
# Summary of the method: as §1
# [5] = target: PUM1 PUF domain R5-GRW (Homo sapiens, UniProt Q14671 828-1176, C1007G;Q1011W)
# Summary of the method: as §1
# [6] = target: PUM1 PUF domain R4-NPN (Homo sapiens, UniProt Q14671 828-1176, H972P;Q975N)
# Summary of the method: as §1
# [7] = target: PUM1 PUF domain R7-MSR (Homo sapiens, UniProt Q14671 828-1176, S1079M;N1080S;E1083R)
# Summary of the method: as §1
# [8] = target: PUM1 PUF domain R7-RIR (Homo sapiens, UniProt Q14671 828-1176, S1079R;N1080I;E1083R)
# Summary of the method: as §1
# [9] = target: PUM1 PUF domain R8-PHR (Homo sapiens, UniProt Q14671 828-1176, N1122P;Y1123H;Q1126R)
# Summary of the method: as §1
sequence,measurement,setting,value
GGCUAGAACUAGUGGAUCCCCCGGCGCCCGGCGGCUCGAGCCCGGGUAAGUGUAAAUGGUCUGCAUGCCGCCGGGCGCCAUGCCUGCAGGUCGACUCUAGAAAACAUG,binding signal,[1],1.9 log2 enrichment (interaction score)
GGCUAGAACUAGUGGAUCCCCCGGCGCCCGGCGGCUCGAGCCCGGGUAAGUGAAAAUAGUCUGCAUGCCGCCGGGCGCCAUGCCUGCAGGUCGACUCUAGAAAACAUG,binding signal,[2],2.26 log2 enrichment (interaction score)
same,binding signal,[3],3.04 log2 enrichment (interaction score)
GGCUAGAACUAGUGGAUCCCCCGGCGCCCGGCGGCUCGAGCCCGGGUAAGUGUUAAUAGUCUGCAUGCCGCCGGGCGCCAUGCCUGCAGGUCGACUCUAGAAAACAUG,binding signal,[4],3.44 log2 enrichment (interaction score)
same,binding signal,[5],4.05 log2 enrichment (interaction score)
GGCUAGAACUAGUGGAUCCCCCGGCGCCCGGCGGCUCGAGCCCGGGUAAGUGUAUAUAGUCUGCAUGCCGCCGGGCGCCAUGCCUGCAGGUCGACUCUAGAAAACAUG,binding signal,[6],3.56 log2 enrichment (interaction score)
GGCUAGAACUAGUGGAUCCCCCGGCGCCCGGCGGCUCGAGCCCGGGUAAGUUUAAAUAGUCUGCAUGCCGCCGGGCGCCAUGCCUGCAGGUCGACUCUAGAAAACAUG,binding signal,[7],3.5 log2 enrichment (interaction score)
same,binding signal,[8],3.4 log2 enrichment (interaction score)
GGCUAGAACUAGUGGAUCCCCCGGCGCCCGGCGGCUCGAGCCCGGGUAAGCGUAAAUAGUCUGCAUGCCGCCGGGCGCCAUGCCUGCAGGUCGACUCUAGAAAACAUG,binding signal,[9],4.58 log2 enrichment (interaction score)
